Screening data (PubChem)
RORgamma inh: inhibitors of mouse ROR gamma transcriptional activity. P51450. Drosophila S2 Gal4-RORgamma UAS-luciferase reporter, 20 h. Potency, µM (titrated, usually from 53.6 µM), without a hit: at the highest dose activity change, negative = inhibition, most hits filed as inhibitors. 5.4% of 310,000 active; further: potency means the concentration at half of the fitted maximal effect; on the % scale 0 is the no-effect control and ±100 the full control effect; nearly all actives have a fitted effect of over 60% in size
Target sequence (P51450 whole entry, looked up, the tested form may be a part): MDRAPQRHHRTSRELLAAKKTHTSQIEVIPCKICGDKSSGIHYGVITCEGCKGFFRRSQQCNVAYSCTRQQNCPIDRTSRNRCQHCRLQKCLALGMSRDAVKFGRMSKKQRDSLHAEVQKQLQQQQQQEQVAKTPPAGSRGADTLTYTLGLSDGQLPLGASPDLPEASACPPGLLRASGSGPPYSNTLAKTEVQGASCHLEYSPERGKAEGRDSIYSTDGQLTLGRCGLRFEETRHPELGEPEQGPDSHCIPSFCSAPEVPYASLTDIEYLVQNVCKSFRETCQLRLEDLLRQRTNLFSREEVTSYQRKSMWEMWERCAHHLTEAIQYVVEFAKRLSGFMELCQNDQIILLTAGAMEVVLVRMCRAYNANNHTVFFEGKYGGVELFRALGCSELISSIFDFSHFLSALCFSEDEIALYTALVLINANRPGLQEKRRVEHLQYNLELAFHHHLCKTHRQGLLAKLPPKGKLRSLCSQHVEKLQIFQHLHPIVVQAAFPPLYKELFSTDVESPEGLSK
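Compounds are pin-transferred onto Drosophila Schneider cells expressing a copper-inducible Gal4–ROR gamma transactivation domain fusion. After 1 hr, copper sulfate is added to 700 uM final; luciferase is read 20 hr later.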
SW480 rereplic: DNA re-replication induction in SW480 cells. 1.8% of 340,000 active. Potency, µM (titrated, usually from 46.1 µM), for the others: at the highest dose re-replication activation, usual class: activators. SW480 DNA re-replication, Hoechst DNA content imaging, 48 h. AID 624297; further: potency means the concentration at half of the fitted maximal effect; % of control where 0% means no effect; nearly all actives have a fitted effect of over 55% in size
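Quantitative HTS format with DMSO vehicle controls; 48 hr drug incubation at 37 C, then 40 min Hoechst staining and scanning imager measurement at 405 nm excitation.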
VP16 counter: inhibits Gal4-VP16 luciferase reporter, ROR gamma counter-screen | Drosophila S2 Gal4-VP16 UAS-luciferase, luminescence, 20 h | Potency, µM (top dose mostly 53.6 µM), for the others: at the highest dose activity, negative = inhibition, most hits filed as inhibitors | 3.5% of 310,000 active;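 further: Gal4-VP16 expression switched on by copper sulfate through the metallothionein promoter; potency means the concentration at half of the fitted maximal effect; on the % scale 0 is the no-effect control and ±100 the full control effect; nearly all actives have a fitted effect of over 50% in size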
IL-1B inflam inh: blocks inflammasome-driven IL-1 beta release | AID 743279 | activity change, % at 57.5 µM | THP-1 LPS/ATP IL-1B secretion, AlphaLISA, 16 h; stronger effect = lower value | 4.7% of 360,000 active; in the data active means activity change below about -50%; inconclusive means mostly about -30% to -49%; further: on the % scale 0 is the no-effect control and ±100 the full control effect
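THP-1 cells pretreated 1 hr with compounds (up to 57.5 uM final), then stimulated with LPS (250 ng/mL final) plus ATP (1.25 mM final); secreted IL-1B measured by AlphaLISA after 16 hr, decreased signal indicating inhibition.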
MCF10A rereplic: DNA re-replication induction in MCF 10a cells | MCF 10A DNA re-replication, Hoechst nuclear intensity, 48 h | 2.9% of 350,000 active | Potency, µM (highest dose often 46.1 µM), for inactives: at the top dose activity, positive = re-replication, most hits filed as activators; further: potency means the concentration at half of the fitted maximal effect; % of control where 0% means no effect; nearly all actives have a fitted effect of over 50% in size
An asterisk follows results filed as active; ? = inconclusive; . = not tested or not shown; [ ] = dose if it differs, or a comment. A selection: hits, their analogues and other compounds. The true share with any hit is near 11%. Unless noted, the call rests on the fitted dose curve; in most records, active means well fitted curve in the direction sought with a large enough effect; inconclusive means small, poorly fitted or top-dose-only effect, or another doubt; inactive means no such curve, though single readings can be large; an effect the other way counts as inactive or inconclusive.

SMILES	RORgamma inh	SW480 rereplic	VP16 counter	IL-1B inflam inh	MCF10A rereplic
CCCCN1C(=O)C(CC(=O)NCCc2ccccn2)CC(C(=O)N(C(C)C)C(C)C)=C1C (stereo not given)	.	.	.	23	.
Nc1nc(-c2ccccc2)cn1/N=C/c1ccccc1	?	?	-13%	?	?
O=C(O)Cc1c(Cl)ccc(Cl)c1Cl	-8%	.	-10%	.	.
COc1cc(NCc2ccc3nc(N)nc(N)c3c2C)cc(OC)c1OC	-17%	18%	-9%	.	21%
COc1ccc(C2NC(=O)NC(C)=C2C(=O)OCC2CCCCC2)cc1OC (stereo not given)	1%	-11%	8%	-21	-11%
CCOc1ccc(-c2nc(CSCC(=O)NC3CCCc4ccccc43)c(C)o2)cc1 (stereo not given)	-16%	?	5%	-77*	?
COCCN(C(=O)COC(=O)CCC1CCCC1)c1c(N)n(Cc2ccccc2)c(=O)[nH]c1=O	.	-119%	.	2	-3%
COc1cc(CCNC(=O)c2ccccc2NC(=O)C2=C(C)OCCS2)cc(OC)c1OC	28%	?	-2%	-16	25%
COc1ccc(CN2CCCN(S(=O)(=O)c3ccc(Br)cc3)CC2)cc1	7%	?	-7%	-71*	?
O=C(Nc1nc2ccc(Br)cc2s1)c1ccco1	-33%	3%	0%	12	2%
Cc1ccc(N2C(=O)c3cccc4c(N5CCN(C)CC5)ccc(c34)C2=O)c2cccnc12	4%	-5%	-12%	35	-9%
O=C(CCc1ccccc1)NCCSCc1c(F)cccc1Cl	?	-1%	7.9µM*	3	3%
Cc1nc(C(C)N(C)Cc2nc(-c3ccc4c(c3)OCO4)no2)c(C)s1 (stereo not given)	18µM*	3.7µM*	?	-18	?
COc1cccc(CN(C)C(=O)CC[C@H]2O[C@@H](n3ccc(=O)[nH]c3=O)[C@H](O)[C@@H]2O)c1	.	.	.	27	.
O=C(NCc1ccco1)c1ccc(Br)c(S(=O)(=O)N2CCCCC2)c1	?	1%	-10%	-59*	12%
COc1cc2c(cc1OC)C(c1cccc(OC)c1OC)CC(=O)N2 (stereo not given)	9%	-13%	1%	67	0%
COc1ccc(NC(=S)NC(=O)c2ccc(Br)o2)cc1	1µM*	1%	?	-8	-1%
COc1ccc(/C=C2\CCCc3c2nc2ccccc2c3C(=O)O)cc1OC	6%	.	6%	.	.
Nc1nonc1C(=O)NCCNC(=O)c1cccc(Cl)c1	14%	2%	-3%	40	-4%
O=S(=O)(c1ccccc1)N1CCC2(CCCN(Cc3nccs3)C2)CC1	25%	.	3%	.	.
CC(C)CNc1nnnc2c1sc1nc(N3CCOCC3)c3c(c12)CC(C)(C)SC3	35%	-2%	4%	-4	17%
COC(=O)NC(c1ccc2c(c1)OCO2)C(C(=O)OC)C(=O)OC (stereo not given)	28%	.	4%	.	.
CC(=O)C(=Cc1ccc(Cl)cc1)C(=O)c1ccccc1	.	.	.	-108*	.
O=C(O)c1cc(NN=C2CCN(Cc3ccccc3)CC2)ccc1Cl	-1%	4%	-9%	-2	1%
COC(=O)[C@@]1(Cc2ccccc2)[C@H]2C(=O)N(C)C(=O)[C@H]2[C@H]2CN=C(SCc3ccc(C#N)cc3)N21	.	3.7µM*	.	-10	-15%
SMILES	RORgamma inh	SW480 rereplic	VP16 counter	IL-1B inflam inh	MCF10A rereplic
CCn1c(Cl)c(C=O)s/c1=N\S(=O)(=O)c1ccccc1	9%	15µM*	-7%	-3	1.2µM*
CC[C@@]1(C(=O)OC)N[C@H](CN(C)C(=O)COc2ccccc2)[C@@H]2C(=O)N(C)C(=O)[C@@H]21	.	0%[9.22 µM]	.	33	1%
C=C1C(=O)N(C)CCC1C(CC)C(=O)OC (stereo not given)	.	.	.	-28	.
C/C(=N\Nc1cccc([N+](=O)[O-])c1)c1ccccc1O	14%	-5%	19%	-22	-31%
O=[N+]([O-])c1ccc(CNc2cccc(Cl)c2)s1	-2%	-1%	1%	-95*	-1%
COc1ccc(-c2nc(-c3cccnc3)no2)cc1OC	-15%	-9%	-5%	?	1%
CSCC[C@H](NC(=O)[C@H](CC(C)C)N1CCC(NC(=O)[C@@H](NC(=O)[C@H](Cc2ccccc2)NC(=O)[C@H](CO)NC(=O)[C@H](CC(=O)O)NC(=O)[C@@H](N)CCCCN)C(C)C)C1=O)C(N)=O (stereo not given in full)	-2%	.	6%	.	.
O=C(CSc1nc2ccc([N+](=O)[O-])cc2[nH]1)NC1CCCCCC1	?	1%	?	-84*	?
CCn1ccnc1CN1CCc2c([nH]c3ccccc23)C1C(C)(C)C (stereo not given)	4.5µM*	17%	?	-84*	-1%
Cn1nnc2c[n+](CC(=O)c3ccc(Cl)cc3)cc(Br)c21	0%	?	-7%	-99*	?
CCCCCCCCC(=O)N/N=C(\C)c1ccc(O)cc1O	3.5µM*	?	?	49	?
N/C(=N\OC(=O)Cc1ccc([N+](=O)[O-])cc1)c1cccc(Br)c1	3%	-1%	4%	-82*	0%
COc1ccc(Nc2nc(Cl)nc(N3CCN(c4ccc(OC)cc4)CC3)n2)cc1	2%	.	-20%	.	.
Cc1cc(OCCCn2ccnc2)ccc1[N+](=O)[O-]	-33%	?	-7%	-79*	9%
Clc1cc(Cl)cc(Cl)c1	-1%	.	3%	.	.
Fc1cccc2sc(Nc3nnc(-c4ccccc4)o3)nc12	1.8µM*	12%	2.5µM*	21	23µM*
COc1ccc(OC)c(NC(=O)C2COc3ccccc3O2)c1 (stereo not given)	18%	0%	3%	-11	20%
Cc1nnc(NC(=O)CSc2nnc(CC(=O)Nc3ccccc3F)n2C)s1	-1%	-14%	-9%	24	-16%
Cc1ccc(C)c(N2CCN(C(=O)CCc3nc(-c4ccccc4F)no3)CC2)c1	.	3%	.	25	16µM*
Cc1nc(=S)n(-c2ccccc2)[nH]1	?	3%	?	19	1%
CCc1ccc(N(CC(=O)NC(C)(C)C)C(=O)CCC(=O)Nc2ccccn2)cc1	43%	?	-9%	-1	2%
Cc1sc(NC(=S)NC(=O)CCc2ccccc2)c(C(N)=O)c1C	-10%	0.29µM*	-9%	44	0.13µM*
COc1ccccc1NC(=S)NCCSc1ccc(Cl)cc1	18µM*	?	?	0	4%
CN1CCN([C@@H](c2ccccc2)c2ccc(Cl)cc2)CC1	15%[2.98 µM]	-5%[20.6 µM]	9%[17 µM]	.	15%[20.6 µM]
Cc1ccc(NC(=S)N(CCN(C)C)C(C)c2ccco2)cc1Cl (stereo not given)	13µM*	-4%	?	-9	-2%
